Inconclusive results are not listed. Entries that show only a call come without a potency. The source made the active and inactive calls. The call rests on the fitted dose curve; in most records, active means well fitted cell-killing curve with a large enough effect in the repeat runs; inconclusive means weak or mixed curves, or effect the other way; inactive means no such curve, though single readings can be large or run the other way.
test: Caspase-3/7 induction in CHO-K1 cells by small molecules, qHTS cell viability counter screen (AID 1346979); conditions: CellTiter-Fluor fluorescence, 17 h; series mostly up to 92.4 µM; further: nearly all actives have a fitted effect of over 35% in size
Source text: National Center for Advancing Translational Sciences [NCATS]
NIH Chemical Genomics Center [NCGC]
U.S. Environmental Protection Agency [EPA]
National Institutes of Environmental Health Sciences [NIEHS]
National Toxicology Program [NTP]
U.S. Food and Drug Administration [FDA]
Apoptosis is a process of programmed cell death and plays a central role in the development of multicellular organisms. It is a highly regulated process and induces cell death by activating caspases, which are the members of cysteine aspartic acid-specific protease (caspase) family. Caspases involved in apoptosis are classified by their mechanism of action as initiator caspases (caspase-2, -8, -9 and -10) and executioner caspases (caspase-3, -6, and -7). Inhibition of apoptosis results in number of cancers, autoimmune diseases, inflammatory diseases and viral infection. To identify small molecule compounds that induce apoptosis, a homogeneous, luminescent Caspase-Glo 3/7 assay was used. Wild type CHO-K1 cells were used to screen Tox21 libraries for identifying caspase-3/7 activity inducers. Also cytotoxicity of the compounds was tested in parallel by measuring the cell viability using CellTiter-Fluor assay system in the same wells.
Tox21 Assay Protocol Summary:
CHO-K1 cells were dispensed at 1,500 per well in 5uL of culture medium into white solid bottom 1536-well plates (Corning Life Sciences, Corning, NY) using a Multidrop Combi (Thermo Scientific, Waltham, MA) dispenser. The assay plates were incubated at 37 C and 5% CO2 for 5hr, and then 23nL of compounds dissolved in DMSO and positive control were transferred using a Pintool station (Wako, San Diego, CA). The assay plates were incubated at 37C and 5% CO2 for 17hr. For cytotoxicity read, after 16hr incubation at 37C, 1uL CellTiter-Fluor reagent (Promega Corporation, Madison, WI) was added to each well of the assay plates using Flying Reagent Dispenser (FRD, Aurora Discovery, San Diego, CA). After 1hr incubation at 37C and 5% CO2, the fluorescence signal was quantified using a ViewLux plate reader (PerkinElmer, Shelton, CT).
Potency means the concentration at half of the fitted maximal effect.

Question: Which Potency does the source give for `Nc1cc(Cl)ccc1O` here?
Answer: The Potency was 29.6 µM (active).

Question: With `CC(C)(C)OC(=O)c1ncn2c1[C@@H]1CCCN1C(=O)c1c(Br)cccc1-2` as the molecule, how does the Potency read?
Answer: Its Potency is “inactive”.

Question: Which Potency does the source give for `CCCCCCI` here?
Answer: The Potency was “inactive”.

Question: With `O=NN1CCCCC1` as the molecule, how does the Potency read?
Answer: The Potency was “inactive”.

Question: Which Potency does the source give for `ClCC(Cl)Cl` here?
Answer: The Potency was “inactive”.

Question: For `CCC(=O)c1ccccc1`, which Potency is on record?
Answer: The Potency was “inactive”.

Question: With `Cc1nc(N)nc(N)n1` as the molecule, how does the Potency read?
Answer: The Potency was “inactive”.

Question: For `CCCCN(CCCCO)N=O`, which Potency is on record?
Answer: Its Potency is “inactive”.

Question: With `CC(=O)Nc1cc([As](=O)(O)O)ccc1O` as the molecule, how does the Potency read?
Answer: The Potency was “inactive”.

Question: Which Potency does the source give for `N#Cc1c(Cl)cccc1Cl` here?
Answer: Its Potency is “inactive”.

Question: With `Nc1cnn(-c2ccccc2)c(=O)c1Cl` as the molecule, how does the Potency read?
Answer: The Potency was “inactive”.

Question: Which Potency does the source give for `CCOP(=S)(OCC)SCSc1ccc(Cl)cc1` here?
Answer: Its Potency is “inactive”.

Question: Which Potency does the source give for `CCc1cc2c(s1)-n1c(C)nnc1CN=C2c1ccccc1Cl` here?
Answer: The Potency was “inactive”.

Question: With `CCCCP(CCCC)CCCC` as the molecule, how does the Potency read?
Answer: Its Potency is “inactive”.

Question: Which Potency does the source give for `COC(C)(C)C` here?
Answer: Its Potency is “inactive”.

Question: For `CCCCOC(=O)c1ccccc1C(=O)O`, which Potency is on record?
Answer: Its Potency is “inactive”.

Question: Which Potency does the source give for `CC(C1CC1)C(O)(Cn1cncn1)c1ccc(Cl)cc1` (stereo not given) here?
Answer: The Potency was “inactive”.

Question: For `CNNC`, which Potency is on record?
Answer: Its Potency is “inactive”.

Question: Which Potency does the source give for `N#CCCC#N` here?
Answer: Its Potency is “inactive”.

Question: For `CCCCOP(=O)(O)OCCCC`, which Potency is on record?
Answer: The Potency was “inactive”.

Question: With `CCOP(=S)(Oc1cnc(C(C)(C)C)nc1)OC(C)C` (stereo not given) as the molecule, how does the Potency read?
Answer: The Potency was “inactive”.

Question: Which Potency does the source give for `CCCCCCBr` here?
Answer: Its Potency is “inactive”.

Question: With `CCOP(=S)(OCC)Oc1ncn(-c2ccccc2)n1` as the molecule, how does the Potency read?
Answer: Its Potency is “inactive”.

Question: With `Cc1ncc(CNC(=O)N(CCCl)N=O)c(N)n1` as the molecule, how does the Potency read?
Answer: The Potency was “inactive”.

Question: With `CCCSP(=S)(OCC)Oc1ccc(Cl)cc1Cl` (stereo not given) as the molecule, how does the Potency read?
Answer: The Potency was “inactive”.

Question: With `O=C(NCO)NCO` as the molecule, how does the Potency read?
Answer: Its Potency is “inactive”.

Question: With `CCN(CC)C(C)C(=O)c1ccccc1` (stereo not given) as the molecule, how does the Potency read?
Answer: The Potency was “inactive”.

Question: Which Potency does the source give for `COc1cc(OC)nc(Sc2cccc(Cl)c2C(=O)O)n1` here?
Answer: The Potency was “inactive”.

Question: With `Cc1cc(C)nc(Nc2ccccc2)n1` as the molecule, how does the Potency read?
Answer: Its Potency is “inactive”.

Question: With `[O]=[Cd]` as the molecule, how does the Potency read?
Answer: Its Potency is “inactive”.

Question: With `CC1(C)C(=O)NC(=O)NC1=O` as the molecule, how does the Potency read?
Answer: Its Potency is “inactive”.

Question: For `NC(=O)O`, which Potency is on record?
Answer: Its Potency is “inactive”.

Question: For `C[N+](=O)[O-]`, which Potency is on record?
Answer: The Potency was “inactive”.

Question: Which Potency does the source give for `CS(=O)(=O)c1cc(C(F)(F)F)ccc1C(=O)c1cnoc1C1CC1` here?
Answer: Its Potency is “inactive”.

Question: With `COc1ncc(F)c2nc(S(=O)(=O)Nc3c(F)cccc3F)nn12` as the molecule, how does the Potency read?
Answer: The Potency was “inactive”.

Question: Which Potency does the source give for `O=[N+]([O-])c1ccc(CBr)cc1` here?
Answer: Its Potency is “inactive”.

Question: Which Potency does the source give for `c1cc2c(c(N3CCNCC3)c1)OCCO2` here?
Answer: Its Potency is “inactive”.

Question: For `CCOC(=O)N(C)C(=O)CSP(=S)(OCC)OCC`, which Potency is on record?
Answer: Its Potency is “inactive”.

Question: With `COC(=O)C1=CCCN(C)C1` as the molecule, how does the Potency read?
Answer: Its Potency is “inactive”.

Question: With `CC1=NNC(=O)N(/N=C/c2cccnc2)C1` as the molecule, how does the Potency read?
Answer: Its Potency is “inactive”.

Source: PubChem BioAssay (Tox21)
